# Bioassay records (PubChem BioAssay)
# MLL CXXC-DNA inh = blocks binding of human MLL CXXC domain to DNA; actives 0.037% (n = 290,000); AID 2662; MLL-CXXC / FITC-HOXA9 DNA fluorescence polarization; Potency, µM (top dose mostly 115 µM), inactives show at the top dose activity change, negative = inhibition, usual class: inhibitors; active = well fitted inhibition curve with a large enough effect in the polarisation, with a control signal flat, not every such curve was filed as active; inconclusive = small, poorly fitted or top-dose-only effect, or effect the other way, or a change in a side signal; inactive = no such curve, though single readings can be large or run the other way; the % refers to the polarisation; also: potency is read from the fitted curve at half-maximal effect
#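 Fluorescence polarization: 7 uM MLL-CXXC (stock) preincubated 5 min with compounds, then 50 nM fluorescein-HOX-A9 DNA (stock) added; 30 min ambient. Buffer 50 mM Tris-HCl pH 7.5, 50 mM NaCl, 1 mM DTT, 0.05% BSA.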
# Menin MLL FP TR = displaces Texas Red mutant MLL peptide from human menin; O00255; Menin + Texas Red MLL mutant peptide, fluorescence polarization; Potency, µM (series often up to 61.6 µM), without a hit: at the top dose FP activity change, negative = inhibition, most hits filed as inhibitors; actives 0.23% (n = 270,000); active = well fitted inhibition curve with a large enough effect in the polarisation, with a control signal flat, not every such curve was filed as active; inconclusive = small, poorly fitted or top-dose-only effect, or effect the other way, or a change in a side signal; inactive = no such curve, though single readings can be large or run the other way; the % refers to the polarisation; also: potency is read from the fitted curve at half-maximal effect; % of control where 0% means no effect
# mIDH1 inhibitor = blocks human mutant IDH1 R132H enzyme | O75874 | IDH1-R132H enzyme, NADPH consumption, diaphorase/resazurin fluorescence | Potency, µM (top dose mostly 76.6 µM), without a hit: at the highest dose activity change, negative = inhibition, hits mostly inhibitors | actives 0.093% (n = 390,000) | AID 602179; also: potency is read from the fitted curve at half-maximal effect; % is scaled to controls: 0 for no effect and ±100 for the full control effect; nearly all actives have a fitted effect of over 65% in size
#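 IDH1-R132H (0.5 ug/mL dispensed) in pH 7.5 Tris buffer was preincubated 30 min with compound, then given a substrate mix of 0.016 mM NADPH and 2 mM alpha-KG for 80 min at room temperature; remaining NADPH was read by diaphorase/resazurin fluorescence.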
# LDHA block = inhibitors of human lactate dehydrogenase A. P00338. purified LDHA, NADH/diaphorase-resazurin fluorescence; active compounds read low. activity change, % (values are at about 110 or 230 µM). actives 0.15% (n = 480,000). AID 1347041; in the data active = activity change below about -30%; inconclusive = mostly about -25% to -30%;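 also: plate controls were DMSO wells for no effect and wells without enzyme for full effect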
#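 LDH5 2 nM; NADH 0.06 mM, pyruvate 0.2 mM; 200 mM Tris pH 7.4, EDTA, Tween-20; 5 min RT. Detection: diaphorase 0.133 mg/mL + resazurin 37 µM, fluorescence ex540/em590 at 0 and 20 min; normalized to enzyme-free and DMSO wells.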
# pAkt inh = Akt phosphorylation inhibition; actives 0.32% (n = 360,000); AID 651550; Neuro2A IGF-stimulated pAkt S473 HTRF, 20 min; active compounds read low; activity change, % for hits at 50 µM; in the data active = activity change below about -80%; inconclusive = mostly about -51% to -80%; also: % is scaled to controls: 0 for no effect and ±100 for the full control effect
#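 Neuro2A cells in DMEM with 0.5% FBS, overnight at 37 deg C, given compound at single 50 µM final, then IGF (6 nM final) for 20 min at 37 deg C. Lysed; phospho-Akt Ser473 by HTRF after 24 h, 665/615 ratio.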
# Menin MLL FP FL = menin-MLL binding inhibition, fluorescein peptide; Fluorescence polarization, fluorescein-MLL peptide displacement from menin; FP activity change, % at 61.4 µM; 290,000 tested, under 10 active; active = well fitted curve in the direction sought with a large enough effect in the polarisation, not every such curve was filed as active; inconclusive = small, poorly fitted or top-dose-only effect, or effect the other way, or a change in a side signal; inactive = no such curve, though single readings can be large or run the other way; the % refers to the polarisation; also: % of control where 0% means no effect
# MLL CXXC Fl = MLL CXXC-DNA interaction inhibition, fluorescein FP; shares compounds with MLL CXXC-DNA inh; actives 70% (n = 200); Potency, µM (top dose mostly 345 µM), for inactives: at the top dose activity change, negative = inhibition, hits mostly inhibitors; MLL CXXC-DNA binding, fluorescein FP; AID 624160; also: potency is read from the fitted curve at half-maximal effect; nearly all actives have a fitted effect of over 80% in size
# MLL CXXC FP-TR = inhibitors of human MLL CXXC domain-DNA interaction, Texas Red format. shares compounds with MLL CXXC-DNA inh. MLL CXXC-DNA binding, Texas Red fluorescence polarization. Potency, µM (series often up to 345 µM), for the others: at the highest dose activity change, negative = inhibition, hits mostly inhibitors. actives 40% (n = 200). AID 624161; also: potency is read from the fitted curve at half-maximal effect; % is scaled to controls: 0 for no effect and ±100 for the full control effect; nearly all actives have a fitted effect of over 75% in size
# MLL CXXC TRF = MLL CXXC-DNA interaction inhibition, HTRF readout; MLL CXXC-DNA binding, HTRF, biochemical; AID 624162; actives 30% (n = 210); shares compounds with MLL CXXC-DNA inh; Potency, µM (top dose mostly 172 µM), for the others: top-dose activity change, negative = inhibition, actives largely listed as inhibitors; also: % is scaled to controls: 0 for no effect and ±100 for the full control effect; nearly all actives have a fitted effect of over 80% in size
# The depositor's hits bear a star; i = inactive; ? = inconclusive; / = no result shown; ! = not active in a repeat; [ ] = remark or other dose. Most compounds without a hit are left out; they make up all but 0.54% or so of the library. Unless noted, calls follow the shape of the dose curve; as a rule, active = well fitted inhibition curve with a large enough effect; inconclusive = small, poorly fitted or top-dose-only effect; inactive = no such curve, though single readings can be large or run the other way.
SMILES,MLL CXXC-DNA inh,Menin MLL FP TR,mIDH1 inhibitor,LDHA block,pAkt inh,Menin MLL FP FL,others
Fc1ccc(-[n+]2nc(Nc3ccccc3)sc2-c2c3ccccc3cc3ccccc23)cc1,?,?,9%[38.3 µM],-1,i,-5,
Cc1cc(N2CCCC2)nc(N2CCN(C(=O)Nc3ccccc3)CC2)n1,/,/,/,7,/,/,
Cc1ccsc1C=C1C(=O)c2ccccc2C1=O,?,?,5%,-2,i,0,MLL CXXC Fl=10µM*;MLL CXXC FP-TR=-4%;MLL CXXC TRF=14%
Cc1nc(N2CCN(Cc3ccccc3)CC2)nc2c1C(=O)CC(C)C2 (configuration not stated),-12%,-4%,6%,3,-110%*,0,
Nc1c(S(=O)(=O)O)cc(Nc2ccc(Nc3nc(Cl)nc(Nc4ccc(S(=O)(=O)O)cc4)n3)c(S(=O)(=O)O)c2)c2c1C(=O)c1ccccc1C2=O,10µM*,?,/,-18,/,3,MLL CXXC Fl=18µM*;MLL CXXC FP-TR=18µM*;MLL CXXC TRF=6.1µM*
Cc1cc(-c2ccccc2)c2c3c(c(-c4ccccc4)n2n1)c(=O)n(C)c(=O)n3C,50µM*,4%,5%,0,i,?,MLL CXXC Fl=-43%;MLL CXXC FP-TR=16%;MLL CXXC TRF=9%
N#Cc1c(N)n[nH]c1CCCNc1nc(-c2ccccc2)nc2ccccc12,/,/,/,3,/,/,
Cc1[nH][nH]c(=O)c1C(c1ccc(-c2ccc(C(=O)O)cc2)o1)c1c(C)[nH][nH]c1=O,?,-24%,15%,27,i,2,MLL CXXC Fl=-6%;MLL CXXC FP-TR=9%;MLL CXXC TRF=?
N#CC1(C#N)C(c2ccccc2)OC23CCCCCC2C1(C#N)C(=N)O3 (configuration not stated),50µM*,0%,0%,-2,i,-16,MLL CXXC Fl=50µM*;MLL CXXC FP-TR=?;MLL CXXC TRF=11%
O=C(O)CCN1C(=O)/C(=C\c2ccncc2)SC1=S,35µM*,28%,9%,5,i,2,MLL CXXC TRF=12%
N#C/C(=C\c1cccs1)C(=O)c1ccccc1Cl,22µM*,/,-4%,1,i,6,MLL CXXC Fl=18µM*;MLL CXXC FP-TR=71µM*;MLL CXXC TRF=?
O=C(Nc1cccc(C(=O)Nc2ccc(S(=O)(=O)O)c3cc(S(=O)(=O)O)cc(S(=O)(=O)O)c23)c1)Nc1cccc(C(=O)Nc2ccc(S(=O)(=O)O)c3cc(S(=O)(=O)O)cc(S(=O)(=O)O)c23)c1,16µM*,21%,/,-112*,/,?,MLL CXXC Fl=28µM*;MLL CXXC FP-TR=100µM*;MLL CXXC TRF=39µM*
O=C1OC(/C(=C\Nc2ccc(F)cc2F)[N+](=O)[O-])c2ccccc21 (configuration not stated),?,-6%,-5%,0,i,1,MLL CXXC Fl=6%;MLL CXXC FP-TR=126µM*;MLL CXXC TRF=-3%
CC(=O)c1c(O)cc(O)cc1CC(=O)O,?,/,-11%,8,i,/,MLL CXXC Fl=142µM*;MLL CXXC FP-TR=0%;MLL CXXC TRF=2%
CCC(CNc1cc(OC)cc2cccnc12)NC1CCCCC1 (configuration not stated),?,35µM*,23%,8,i,?,
O=C1C=C(O)c2cccc3cccc1c23,?,?,6%,-6,i,?,MLL CXXC Fl=113µM*;MLL CXXC FP-TR=5%;MLL CXXC TRF=33%
Cc1ccc(N2C(=O)c3n[nH]c(C)c3C2c2ccc(O)cc2)cc1 (configuration not stated),/,/,/,-10,/,/,
COc1ccc(C(=O)N(c2ccc(OC)cc2)S(=O)(=O)c2cccs2)cc1,180%,21%,6%,-2,i,5,
CCc1nnc(NC(=O)CSc2nnc(-c3ccc(NS(=O)(=O)c4ccccc4)cc3)o2)s1,?,6%,7%,0,i,2,MLL CXXC Fl=?;MLL CXXC FP-TR=9%;MLL CXXC TRF=-11%
